We go through 5 molecules from PubChem BioAssay.

A short description of test [1]: small molecules captured by biotinylated probe aFSTL3 – biochemical, small-molecule microarray, fluorescence 635/667, stem cell growth factor project, primary screen (AID 1064).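 Further: measures binding of the biotinylated anti-FSTL3 antibody to printed compounds.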 The note with it: higher = more signal.
Test [2] can be described thus: binders from COS7 lysate, DM2A8 probe, primary screen, torsin A project, cell lysate, small-molecule microarray, fluorescence 635/667 (AID 1065). The note with it: higher = more signal, COS7 lysate expressing mutant human TOR1A.
Test [3] is described as follows: small molecules captured by biotinylated probe aFGF2 – biochemical, small-molecule microarray, fluorescence 635/667, stem cell growth factor project, primary screen (AID 1067).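 Further: measures binding of biotinylated aFGF2 protein to printed compounds on slides; z-score merges feature fluorescence and signal-to-noise across triplicate slides.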 The conditions noted are these: higher = more signal.
Test [4] can be described thus: small molecules captured by biotinylated probe aFGF10 – biochemical, small-molecule microarray, fluorescence 635/667, stem cell growth factor project, primary screen (AID 1071).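 Further: score merges 667 nm spot intensity and signal to noise from triplicate slides.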 The note with it: higher = more signal.
Test [5] deals with Neurogenic locus notch homolog protein 2 (Homo sapiens) (UniProt Q04721). The test can be described thus: small molecules binding Notch2 protein – biochemical, small-molecule microarray, 635 nm fluorescence, stem cell growth factors, primary screen (AID 1073). The conditions noted are these: higher = more signal.
In test [6] the target is Pro-neuregulin-1, membrane-bound isoform (Homo sapiens) (UniProt Q02297). The test can be described thus: small molecules binding neuregulin-1 protein – biochemical, small-molecule microarray, fluorescence 635/667, psychiatric disease protein project, primary screen (AID 1075).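 Further: score combines 667 nm spot fluorescence with signal to noise.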 The conditions noted are these: NRG1 binding, 635 nm fluorescence, higher = more signal.
Test [7] has as its system Neuregulin-1 EGF-like domain. Put plainly: small molecules binding NRG1 EGF domain – biochemical, small-molecule microarray, 635 nm fluorescence, primary screen (AID 1081).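 Further: binding of the protein to compounds printed on small-molecule microarray slides.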 The note with it: higher = more signal.
Test [8] is described as follows: FRG1 expression reporter modulators in myotubes – cell-based, C2C12 myotubes, firefly/Renilla luciferase, luminescence, FRG1 inhibition for FSHD, primary screen (AID 1084). The note with it: FRG1 promoter luciferase, higher = more signal, called active from +8 up or from −8 down.
Test [9] is described as follows: small molecules captured by biotinylated probe aFST – biochemical, small-molecule microarray, fluorescence 635/667, stem cell growth factor project, primary screen (AID 1086).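 Further: score merges 667 nm fluorescence with signal-to-noise of each printed compound spot.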 The note with it: higher = more signal.
The nature of test [10]: binders of probe aHhip on microarray, primary screen, stem cell growth factor project, biochemical, small-molecule microarray, fluorescence 635/667 (AID 1087).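 Further: score merges spot fluorescence at 667nm with spot signal to noise ratio.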 The conditions noted are these: higher = more signal.
The subject of test [11] is PRMT1 (protein arginine N-methyltransferase 1). Put plainly: small molecules binding arginine methyltransferase PRMT1 – biochemical, small-molecule microarray, 635 nm fluorescence, primary screen (AID 1088).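 Further: binding of Prmt1 protein to compounds spotted on small-molecule microarray slides.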 The conditions noted are these: higher = more signal.
The nature of test [12]: growth effects on S. cerevisiae YJM789 – YJM789 clinical isolate, OD600, 24 h, basal, primary screen (AID 1089).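 Further: growth of clinical yeast isolate S. cerevisiae YJM 789 seeded 1000 cells per well; test concentration not given here.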 The conditions noted are these: higher = more signal, called active from +8 up or from −8 down.
The nature of test [13]: S. pombe growth modifiers, basal conditions – strain 972, OD600, 24 h, no modulator, primary screen (AID 1090).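 Further: basal condition with compound alone and no growth modifier present; test concentration not given here.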 The conditions noted are these: S. pombe 972 growth, higher = more signal, called active from +8 up or from −8 down.
Test [14] can be described thus: budding yeast growth modifiers under rapamycin – strain BY4716, OD600, 96 h, primary screen (AID 1091). Further: test concentration not given here. The conditions noted are these: S. cerevisiae BY4716 + rapamycin, higher = more signal, called active from +8 up or from −8 down.
The target in test [15] is Torsin-1A-interacting protein 2 (Homo sapiens) (UniProt Q8NFQ8). The test can be described thus: small molecules binding lysate-expressed LULL1 – cell lysate, human LULL1 lysate, 635/667 nm fluorescence, primary screen (AID 1092).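 Further: probe is lysate of COS7 cells overexpressing human LULL1; score merges per-feature 667 nm fluorescence with signal-to-noise.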 The note with it: small-molecule microarray, hLULL1 lysate binding, 635 nm fluorescence; higher = more signal.
Test [16] can be described thus: optical density change of DRC41 E. coli – strain DRC41, OD650, 24 h, E. coli filamentation project, primary screen (AID 1093).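 Further: MC1000 strain lacking acrAB efflux and sulA so SOS filamentation is blocked; test concentration not given here.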 The note with it: E. coli DRC41 growth, higher = more signal, called active from +8 up or from −8 down.
Test [17] in a line: probe aLefty2 binding to arrayed compounds – biochemical, biotinylated probe, 635/667 nm fluorescence, primary screen (AID 1094).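 Further: score merges spot fluorescence near 667 nm with spot signal-to-noise ratio.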 The conditions noted are these: small-molecule microarray, higher = more signal.
Test [18] has as its system Noggin (protein binding on small-molecule microarray). The test can be described thus: small molecules binding Noggin protein – biochemical, 635/667 nm fluorescence, primary screen (AID 1095).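 Further: score merges 667 nm feature fluorescence with signal to noise over triplicate slides.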 The note with it: 635 nm fluorescence, higher = more signal.
The target of test [19] is Neurogenic locus notch homolog protein 3 (Homo sapiens) (UniProt Q9UM47). Put plainly: small molecules binding NOTCH3 protein – biochemical, 635/667 nm fluorescence, primary screen (AID 1096). The note with it: small-molecule microarray, 635 nm fluorescence, higher = more signal.
Test [20] in a line: probe aEGFR binding to arrayed compounds – biochemical, biotinylated probe, 635/667 nm fluorescence, primary screen (AID 1097).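 Further: probe is a biotinylated anti-EGFR antibody binding compounds printed on slides; score combines fluorescence near 667 nm and signal to noise of each spot.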 The note with it: small-molecule microarray, higher = more signal.

Each structure is given as a SMILES string. Calls of active or inactive are those of the source.

Sequence of Neurogenic locus notch homolog protein 3 (Homo sapiens) (Q9UM47 whole entry, looked up): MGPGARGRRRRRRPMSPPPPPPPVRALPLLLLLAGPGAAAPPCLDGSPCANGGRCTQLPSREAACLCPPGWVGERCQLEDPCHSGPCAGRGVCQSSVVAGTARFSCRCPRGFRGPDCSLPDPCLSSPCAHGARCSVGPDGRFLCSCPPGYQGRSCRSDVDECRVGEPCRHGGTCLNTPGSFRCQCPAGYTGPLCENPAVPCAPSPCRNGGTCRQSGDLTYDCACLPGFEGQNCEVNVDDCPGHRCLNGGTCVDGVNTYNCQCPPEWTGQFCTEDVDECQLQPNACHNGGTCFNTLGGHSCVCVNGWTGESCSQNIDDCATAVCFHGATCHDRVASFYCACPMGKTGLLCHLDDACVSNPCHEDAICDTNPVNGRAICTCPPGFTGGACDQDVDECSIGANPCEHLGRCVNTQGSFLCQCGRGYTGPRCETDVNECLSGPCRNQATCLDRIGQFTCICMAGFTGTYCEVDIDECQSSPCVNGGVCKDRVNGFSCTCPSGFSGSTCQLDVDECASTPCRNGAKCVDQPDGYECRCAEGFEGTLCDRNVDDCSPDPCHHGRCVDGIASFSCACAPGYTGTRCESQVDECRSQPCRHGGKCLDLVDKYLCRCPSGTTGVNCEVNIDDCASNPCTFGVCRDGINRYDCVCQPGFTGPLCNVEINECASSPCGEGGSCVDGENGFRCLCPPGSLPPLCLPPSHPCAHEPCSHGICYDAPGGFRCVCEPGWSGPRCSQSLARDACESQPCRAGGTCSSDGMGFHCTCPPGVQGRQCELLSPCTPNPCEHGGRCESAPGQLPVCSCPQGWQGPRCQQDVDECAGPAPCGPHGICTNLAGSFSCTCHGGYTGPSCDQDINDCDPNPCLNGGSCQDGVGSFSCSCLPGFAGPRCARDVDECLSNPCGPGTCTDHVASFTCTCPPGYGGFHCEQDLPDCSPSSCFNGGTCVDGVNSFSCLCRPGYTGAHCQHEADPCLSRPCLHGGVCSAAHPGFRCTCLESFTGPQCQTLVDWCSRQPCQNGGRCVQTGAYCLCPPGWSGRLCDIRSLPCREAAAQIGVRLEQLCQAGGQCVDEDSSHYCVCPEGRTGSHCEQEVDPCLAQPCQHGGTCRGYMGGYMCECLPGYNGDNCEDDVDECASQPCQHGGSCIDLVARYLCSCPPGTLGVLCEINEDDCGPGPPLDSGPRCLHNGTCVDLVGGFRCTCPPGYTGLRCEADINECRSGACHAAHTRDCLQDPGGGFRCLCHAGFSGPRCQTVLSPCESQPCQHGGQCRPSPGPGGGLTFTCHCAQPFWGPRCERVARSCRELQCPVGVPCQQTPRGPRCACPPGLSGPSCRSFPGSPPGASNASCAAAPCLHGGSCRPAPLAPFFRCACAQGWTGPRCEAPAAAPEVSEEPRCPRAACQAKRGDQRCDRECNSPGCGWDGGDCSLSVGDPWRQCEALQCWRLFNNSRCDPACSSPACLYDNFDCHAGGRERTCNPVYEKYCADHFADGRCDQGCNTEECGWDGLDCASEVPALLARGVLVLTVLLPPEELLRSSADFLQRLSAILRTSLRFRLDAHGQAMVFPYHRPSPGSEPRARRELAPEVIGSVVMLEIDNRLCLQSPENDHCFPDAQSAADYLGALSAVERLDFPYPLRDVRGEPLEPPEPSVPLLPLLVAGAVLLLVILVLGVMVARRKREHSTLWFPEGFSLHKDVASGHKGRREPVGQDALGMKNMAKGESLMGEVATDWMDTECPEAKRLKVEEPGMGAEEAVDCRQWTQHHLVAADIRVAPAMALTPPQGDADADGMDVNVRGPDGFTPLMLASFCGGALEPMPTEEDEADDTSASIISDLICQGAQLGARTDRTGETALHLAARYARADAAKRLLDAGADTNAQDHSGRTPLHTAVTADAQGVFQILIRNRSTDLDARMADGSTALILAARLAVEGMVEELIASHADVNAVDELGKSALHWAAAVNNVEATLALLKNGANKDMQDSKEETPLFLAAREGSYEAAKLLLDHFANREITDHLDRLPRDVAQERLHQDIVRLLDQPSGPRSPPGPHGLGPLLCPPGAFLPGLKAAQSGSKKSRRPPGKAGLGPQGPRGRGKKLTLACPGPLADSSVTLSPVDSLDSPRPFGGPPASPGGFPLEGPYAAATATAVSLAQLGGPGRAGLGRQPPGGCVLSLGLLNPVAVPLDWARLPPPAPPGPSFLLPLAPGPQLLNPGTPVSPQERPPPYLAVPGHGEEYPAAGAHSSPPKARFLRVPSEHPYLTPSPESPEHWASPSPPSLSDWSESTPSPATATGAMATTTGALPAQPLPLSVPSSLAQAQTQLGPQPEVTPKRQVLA
Sequence of Torsin-1A-interacting protein 2 (Homo sapiens) (Q8NFQ8 whole entry, looked up): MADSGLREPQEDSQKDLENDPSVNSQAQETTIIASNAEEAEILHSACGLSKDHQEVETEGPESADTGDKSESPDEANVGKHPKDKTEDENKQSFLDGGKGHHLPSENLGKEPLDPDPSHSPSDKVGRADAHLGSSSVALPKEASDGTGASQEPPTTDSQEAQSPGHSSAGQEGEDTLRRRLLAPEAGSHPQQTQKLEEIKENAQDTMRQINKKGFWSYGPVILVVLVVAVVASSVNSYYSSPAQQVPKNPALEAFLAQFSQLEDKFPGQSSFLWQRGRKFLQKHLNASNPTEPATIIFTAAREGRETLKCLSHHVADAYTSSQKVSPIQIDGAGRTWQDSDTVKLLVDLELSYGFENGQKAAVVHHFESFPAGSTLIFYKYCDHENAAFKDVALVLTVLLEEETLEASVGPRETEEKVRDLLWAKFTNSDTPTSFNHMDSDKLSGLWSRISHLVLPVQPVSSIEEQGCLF
Sequence of Pro-neuregulin-1, membrane-bound isoform (Homo sapiens) (Q02297 whole entry, looked up, the tested form may be a part, canonical isoform): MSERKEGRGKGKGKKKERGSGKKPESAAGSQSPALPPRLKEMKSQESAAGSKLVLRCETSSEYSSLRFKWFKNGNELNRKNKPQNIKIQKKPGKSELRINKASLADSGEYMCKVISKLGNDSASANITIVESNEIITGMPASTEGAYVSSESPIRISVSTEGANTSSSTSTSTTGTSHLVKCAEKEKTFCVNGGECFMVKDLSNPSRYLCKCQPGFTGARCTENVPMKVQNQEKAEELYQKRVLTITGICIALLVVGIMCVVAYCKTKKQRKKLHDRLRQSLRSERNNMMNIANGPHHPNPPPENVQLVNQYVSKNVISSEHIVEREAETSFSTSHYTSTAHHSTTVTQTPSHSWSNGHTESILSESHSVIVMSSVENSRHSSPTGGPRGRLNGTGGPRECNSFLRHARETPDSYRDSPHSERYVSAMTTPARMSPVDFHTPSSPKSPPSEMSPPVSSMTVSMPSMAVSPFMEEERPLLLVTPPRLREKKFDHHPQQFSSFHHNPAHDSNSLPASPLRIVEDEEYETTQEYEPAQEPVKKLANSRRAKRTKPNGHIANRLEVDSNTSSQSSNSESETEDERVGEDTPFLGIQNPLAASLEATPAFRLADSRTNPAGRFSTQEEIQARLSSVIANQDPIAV

For `CCCCC=C[C@@H](NC(=O)c1ccc(C(=O)OC)cc1)c1ccccc1`, the composite z-score is 0.026 in [1]; 0.0108 in [2]; -0.116 in test [3]; 0.213 in test [4]; 1.31 in test [5]; 0.919 in test [6]. Moreover, the composite z-score in [7] is 0.903; in test [9], 0.474; in [10], -0.189; in [11], 1.29; in [15] it was 2.46; in test [17], 0.145. Moreover, the values for the composite z-score in test [18], in test [19] and in [20] were 0.454, 1.02 and -0.0936, respectively. The z-score in [8] was 1.86 (inactive); in test [12], -0.381 (inactive); in [13] it was -1.22 (inactive); in test [14] it was 0.771 (inactive); in test [16], -0.894 (inactive).

As for `CCCCCCCCCCC(O)C1C=CC2C(=O)N(Cc3ccccc3)C(=O)C2N1n1cnnc1` (stereo not given), the composite z-score in test [1] was determined as 0.794; in test [2], 0.0622; in test [3], 0.279; in [4] it was 0.137; in test [5], 0.53; in test [6], 0.919. The composite z-score in [7] was 0.843; in [9], 1.08; in test [10] it was 0.582; in test [11], 1.14; in [15] it was 2.75; in [17], 0.326. The values for the composite z-score in test [18], in test [19] and in [20] were -0.331, 0.55 and 0.0773, respectively. The z-score was 1.91 (inactive) in test [8]; 0.187 (inactive) in [12]; -0.25 (inactive) in [13]; -0.976 (inactive) in test [14]; -1.45 (inactive) in [16].

Turning to `CC(C)CNC(=O)[C@@H]1c2ccccc2C(=O)N(Cc2cc(C(F)(F)F)cc(C(F)(F)F)c2)[C@H]1c1ccc(CO)cc1`, the composite z-score in [1] is 0.491; in test [2] it was -0.249; in test [3] it was 0.071; in test [4] it was -0.365; in [5] it was -0.744; in test [6] it was -0.27. Also, the composite z-score in test [7] amounted to 0.401; in test [9] it was 0.0438; in test [10], 0.224; in test [11] it was 0.457; in test [15], 0.557; in test [17] it was 0.104. Moreover, the values for the composite z-score in test [18], in [19] and in test [20] were -0.96, -0.977 and -0.0682, respectively. In addition, the z-score in test [8] is 0.53 (inactive); in test [12], 0.976 (inactive); in test [13], -0.989 (inactive); in [14], -0.706 (inactive); in [16] it was -0.381 (inactive).

`C=CCC(OC(C)=O)[C@@H]1[C@@H](N(Cc2cccc3ccccc23)C(=O)c2ccc(C)cc2)c2cc(OCCCO)ccc2N1C(=O)Cc1ccc(OC)cc1` (stereo not given in full): the composite z-score in test [1] was -0.186; in test [2], 0.307; in [3], -0.117; in [4], 0.29; in test [5], 0.0151; in test [6], 0.0635. In addition, the composite z-score in [7] was -0.391; in [9], 0.146; in test [10], -0.0994; in test [11], 0.479; in [15], -0.204; in test [17], -0.128. The composite z-score in [18] is 0.146; in [19], -0.139; in [20] it was -0.0828. For the same molecule, the z-score in test [8] is -1.71 (inactive); in test [12] it was -3.36 (inactive); in test [13], 0.365 (inactive); in [14] it was -1.4 (inactive); in test [16], 0.761 (inactive).

As for `N#Cc1ccc(NN2C(C(O)c3cccs3)C=CC3C(=O)N(c4ccccc4)C(=O)C32)cc1` (stereo not given), the composite z-score in [1] is 0.106; in test [2], 0.145; in test [3], 0.0887; in test [4], 0.546; in test [5], 1.47; in test [6], 1.93. The composite z-score in test [7] is 1.06; in test [9], 0.632; in test [10], -0.236; in test [11] it was 0.843; in [15], 3.35; in test [17], -0.0768. The figures for the composite z-score in test [18], in test [19] and in test [20] were -0.187, 0.708 and -0.0357, respectively. In addition, the z-score in test [8] was -0.911 (inactive); in [12] it was -1.34 (inactive); in test [13] it was 1.73 (inactive); in test [14], 2.72 (inactive); in test [16], -0.445 (inactive).
